PubChem BioAssay (NCI)
Compounds without any hit were thinned out: in the full panel of roughly 83,000, 20% have a hit.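 Values shown are percent growth following 48 h exposure of cells in 96-well plates to a single concentration of compound; below 10 was considered active.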 The source made the active and inactive calls.

Legend:
Assay in all cases: NCI-60 one-dose screen, 48 h (100 = growth as untreated, 0 = no growth, -100 = all killed)
Conditions in all cases: 10 µM
EKVX NSCLC = test system: EKVX NSCLC
SN12C renal = test system: SN12C renal
UO-31 renal = test system: UO-31 renal
TK-10 renal = test system: TK-10 renal
ACHN renal = test system: ACHN renal
CAKI-1 renal = test system: CAKI-1 renal
A498 renal = test system: A498 renal
MOLT-4 leukemia = test system: MOLT-4 leukemia
SR leukemia = test system: SR leukemia
OVCAR-8 ovarian = test system: OVCAR-8 ovarian
OVCAR-5 ovarian = test system: OVCAR-5 ovarian
OVCAR-4 ovarian = test system: OVCAR-4 ovarian
SK-OV-3 ovarian = test system: SK-OV-3 ovarian
IGROV1 ovarian = test system: IGROV1 ovarian
OVCAR-3 ovarian = test system: OVCAR-3 ovarian
HS 578T breast = test system: HS 578T breast
NCI/ADR-RES ovarian = test system: NCI/ADR-RES ovarian
CCRF-CEM leukemia = test system: CCRF-CEM leukemia
RPMI-8226 leukemia = test system: RPMI-8226 leukemia
T-47D breast = test system: T-47D breast

Measured: growth

Nc1ncn([C@@H]2O[C@H](CO)[C@@H](O)[C@H]2O)c(=O)n1
inactive: EKVX NSCLC 107% | SN12C renal 14.8% | UO-31 renal 15% | TK-10 renal 40.5% | ACHN renal 11.8% | CAKI-1 renal 22.3% | A498 renal 28.5% | MOLT-4 leukemia 33.6% | OVCAR-8 ovarian 22.4% | OVCAR-5 ovarian 56.8% | OVCAR-4 ovarian 34.1% | SK-OV-3 ovarian 17.4% | IGROV1 ovarian 18.5% | OVCAR-3 ovarian 22.7% | HS 578T breast 23.7% | NCI/ADR-RES ovarian 29.1%
active: SR leukemia 7.12%

Nc1ccc2cc(S(=O)(=O)O)cc(O)c2c1N=Nc1ccc(F)cc1
inactive: EKVX NSCLC 107% | SN12C renal 112% | UO-31 renal 51.3% | TK-10 renal 123% | ACHN renal 99.7% | CAKI-1 renal 108% | A498 renal 129% | CCRF-CEM leukemia 106% | MOLT-4 leukemia 99.8% | RPMI-8226 leukemia 106% | OVCAR-8 ovarian 107% | OVCAR-5 ovarian 99.5% | OVCAR-4 ovarian 137% | SK-OV-3 ovarian 103% | IGROV1 ovarian 120% | OVCAR-3 ovarian 117% | NCI/ADR-RES ovarian 99.3% | T-47D breast 101%

ClCCOCCn1cnc2c(Cl)nc(Cl)nc21
inactive: EKVX NSCLC 92.4% | SN12C renal 63.3% | UO-31 renal 88% | TK-10 renal 92.7% | ACHN renal 81.3% | A498 renal 93.1% | MOLT-4 leukemia 79.8% | SR leukemia 41.5% | RPMI-8226 leukemia 93.1% | OVCAR-8 ovarian 62.7% | OVCAR-5 ovarian 102% | SK-OV-3 ovarian 97.4% | IGROV1 ovarian 59% | OVCAR-3 ovarian 58.8% | HS 578T breast 12.4% | NCI/ADR-RES ovarian 101% | T-47D breast 80.9%
active: CAKI-1 renal -4.35%

O=C(N/N=C/c1ccccc1)C(Oc1ccccc1)c1ccccc1 (stereo not given)
inactive: EKVX NSCLC 80.8% | SN12C renal 96.5% | UO-31 renal 76% | TK-10 renal 106% | ACHN renal 93.1% | CAKI-1 renal 85.6% | CCRF-CEM leukemia 93.7% | MOLT-4 leukemia 101% | SR leukemia 91.8% | RPMI-8226 leukemia 98.1% | OVCAR-8 ovarian 100% | OVCAR-5 ovarian 101% | OVCAR-4 ovarian 102% | SK-OV-3 ovarian 104% | IGROV1 ovarian 98.9% | OVCAR-3 ovarian 105% | HS 578T breast 98.4% | NCI/ADR-RES ovarian 75.2% | T-47D breast 94.4%

Cc1cn(C2CCCCO2)c(=O)nc1NO (stereo not given)
inactive: EKVX NSCLC 92.9% | SN12C renal 103% | UO-31 renal 101% | TK-10 renal 103% | ACHN renal 110% | CAKI-1 renal 108% | CCRF-CEM leukemia 102% | MOLT-4 leukemia 99.1% | SR leukemia 116% | RPMI-8226 leukemia 111% | OVCAR-8 ovarian 101% | OVCAR-5 ovarian 109% | SK-OV-3 ovarian 119% | IGROV1 ovarian 113% | OVCAR-3 ovarian 109% | HS 578T breast 86.8% | NCI/ADR-RES ovarian 107%

COc1ccc(C2CC(c3ccc(N(C)C)cc3)=NN2c2ccc(S(N)(=O)=O)cc2)cc1 (stereo not given)
inactive: EKVX NSCLC 28.4% | SN12C renal 49.4% | UO-31 renal 32% | TK-10 renal 44.9% | ACHN renal 35.2% | CAKI-1 renal 48.2% | CCRF-CEM leukemia 49.4% | RPMI-8226 leukemia 34.1% | OVCAR-8 ovarian 42.3% | OVCAR-5 ovarian 84.3% | OVCAR-4 ovarian 48.6% | SK-OV-3 ovarian 70.3% | IGROV1 ovarian 56.6% | OVCAR-3 ovarian 54.7% | HS 578T breast 96.7% | T-47D breast 36.9%
